The text below walks through data of ChEMBL document CHEMBL3988442, “University of Dundee, Small-Polar-MMV Screening Library” (2021).

The whole screen tested about 69,000 compounds, of which about 420 (0.61%) showed an effect of 50% or more. The sample holds strong results, similar compounds and a random draw of the others, so the mix is not that of the screen.

The target of this test is T1, Histidine--tRNA ligase (Leishmania infantum) (UniProt A4I591).
T1 sequence (whole entry): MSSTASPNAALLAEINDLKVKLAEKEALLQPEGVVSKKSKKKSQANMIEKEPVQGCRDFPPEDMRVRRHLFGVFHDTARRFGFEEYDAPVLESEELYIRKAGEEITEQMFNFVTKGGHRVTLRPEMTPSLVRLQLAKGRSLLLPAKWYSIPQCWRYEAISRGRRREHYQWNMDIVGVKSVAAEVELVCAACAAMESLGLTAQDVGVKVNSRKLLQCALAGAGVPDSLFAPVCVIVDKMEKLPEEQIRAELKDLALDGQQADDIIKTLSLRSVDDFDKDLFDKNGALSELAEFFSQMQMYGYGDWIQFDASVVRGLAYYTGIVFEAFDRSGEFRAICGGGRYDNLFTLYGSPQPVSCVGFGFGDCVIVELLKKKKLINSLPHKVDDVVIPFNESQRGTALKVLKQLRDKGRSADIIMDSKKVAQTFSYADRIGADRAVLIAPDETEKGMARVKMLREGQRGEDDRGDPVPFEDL
Kind of test: Leishmania infantum Histidine tRNA synthetase (LdHisRS). Type of test: functional. Also noted: scale not given: in the data most compounds retested in dose-response had high values. Conditions: 30 µM.
Consider `COCCN1C[C@H]2CN(C(=O)c3ccno3)CCN2C1=O`, for which the Percent Effect stood at 11.1%.

Regarding `Cc1ccsc1C(=O)Nc1cc(Br)c(=O)n(C)c1`, the Percent Effect came out at 107%.

Consider `CN(CCCOc1ccccc1Cl)C(=O)CN1CCNC1=O`, for which the Percent Effect is 24.8%.

Consider `O=C(NCC1CC1)[C@@H]1CCO[C@@H]2CCN(CCc3ccccc3)C[C@H]21`, for which the Percent Effect was 13.7%.

For the molecule `O=C(c1ccnnc1)N1C[C@@H](OCC2CCOCC2)[C@H]2OCCC[C@H]21`, the Percent Effect is 11.8%.

In the case of `O=C(O)c1c[nH]c2cc(NS(=O)(=O)c3cccc(F)c3F)ccc12`, the Percent Effect was 36.5%.

On to `CCNC(=O)N1CCc2ccc(NC(=O)NCc3ccsc3)cc21`, for which the Percent Effect stood at 31.7%.

As to `O=C(Nc1cccn(Cc2ccccc2)c1=O)c1ccncc1F`, the Percent Effect was 68.6%.

Consider `CN(Cc1nccs1)c1nccc(N2CCN[C@H]3CS(=O)(=O)C[C@H]32)n1`, for which the Percent Effect turned out to be 14.5%.

With `Cc1nc[nH]c1CN1C[C@@H]2CC[C@H](C1)N(C(=O)CCc1cnn(C)c1)C2`, the Percent Effect is 16.4%.

Turning to `CN(C(=O)CN1CCc2nn(C)c(=O)cc2C1)c1nccs1`, the Percent Effect turned out to be 65.9%.

As to `C[C@H](NC(=O)N1CCC(Cc2ccccc2)CC1)C(=O)O`, the Percent Effect is -5%.

`Cn1cc(N2C(=O)CC[C@@H]3[C@H]2CCN3Cc2nccs2)cn1`: the Percent Effect stood at 9.72%.

As for `COc1ncccc1CN1C[C@@H]2COC[C@]2(COc2cccnc2)C1`, the Percent Effect amounted to 20.5%.

For the molecule `COC[C@@]12CCO[C@@H]1CCN(C(=O)Cc1ccccc1F)C2`, the Percent Effect turned out to be 11.4%.

With `Cn1nc2c(cc1=O)CN(CC(=O)Nc1cc(C(C)(C)C)no1)CC2`, the Percent Effect amounted to 112%.

In the case of `Cc1ccccc1NC(=O)N1CCN(C(=O)C2CC2)[C@@H]2CS(=O)(=O)C[C@@H]21`, the Percent Effect was 4.92%.

Consider `Cc1cnc(N2C[C@@H]3CN(Cc4ccco4)CCC[C@]3(C(=O)O)C2)nc1`, for which the Percent Effect stood at 19.4%.

As to `Cc1cs/c(=N/C(=O)c2csc(NCC(C)C)n2)[nH]1`, the Percent Effect was 75.3%.

On to `O=C(Cc1ccccc1)N1CC[C@@H]2CNS(=O)(=O)[C@@H]2CC1`, for which the Percent Effect was 28.1%.

In the case of `c1ccc2c(c1)CN(c1ncnc3c1CCNC3)CCO2`, the Percent Effect was 16.1%.

With `CC(=O)N1C[C@@H]2CN(S(=O)(=O)C3CC3)CCO[C@@H]2C1`, the Percent Effect was determined as 10%.

Consider `COc1cccc(C2C3=C(COC3=O)Nc3[nH]nc(C)c32)c1OC` (stereo not drawn), for which the Percent Effect came to 16.7%.

As for `COc1ccccc1C1CC(=O)Nc2c1c(=O)[nH]n2C(C)C` (stereo not drawn), the Percent Effect amounted to 16.5%.

Take `Cc1ccc(CN2C[C@H](N(C)Cc3cncnc3)[C@H]3OCCC[C@H]32)o1`: the Percent Effect came to 15.4%.

Take `Cc1nn(C)c(C)c1CCn1cncc1-c1ccc2c(c1)CC(C)N2C` (stereo not drawn): the Percent Effect worked out at 53.7%.

Take `CN1[C@H](Cn2cncn2)C[C@@H]2CN(C3CCOCC3)CC[C@@H]21`: the Percent Effect was 20%.

Regarding `COCCN1C(=O)CC[C@]12CC[C@@H](NC(=O)c1cnccn1)CC2`, the Percent Effect was determined as -179%.

Turning to `FC(F)(F)c1ccc(-c2cc(NC3CCNCC3)nc3[nH]ccc23)nc1`, the Percent Effect turned out to be 63.9%.

As for `Cc1nc(CO[C@H]2CN(Cc3cccs3)[C@@H]3COC[C@H]23)cs1`, the Percent Effect worked out at 8.06%.

`CCc1cnc(CN(C)C(C)C(=O)N2CCc3ccccc3C2)s1` (stereo not drawn): the Percent Effect is 9.09%.

With `Cc1nnc(NC(=O)NCc2ccc(N3CCNC(=O)C3)cc2)s1`, the Percent Effect came to 39.8%.

In the case of `CN1[C@H]2CC[C@@H]1CN(C(=O)c1sccc1S(N)(=O)=O)CC2`, the Percent Effect was -12.7%.

Turning to `CN(CCOCC1CC1)C(=O)Cn1cccc(C(F)(F)F)c1=O`, the Percent Effect came out at 15.4%.

For `c1coc(CN2CCO[C@H]3[C@@H](OCC4CC4)CC[C@@H]32)c1`, the Percent Effect worked out at 9.62%.

Take `COc1cccc(CNc2nc(N3CCOCC3)ns2)c1OC`: the Percent Effect came to 13.5%.

For the molecule `CN1C(=O)[C@H]2CC[C@@H]1CN(C(=O)Nc1cccc3ccccc13)C2`, the Percent Effect came out at 68.6%.

In the case of `COCCOc1ncccc1C(=O)N1CCCCC1c1nccs1` (stereo not drawn), the Percent Effect turned out to be 14.9%.

With `Cc1cc(CN2CCc3nn(C(C)C)c(=O)cc3C2)no1`, the Percent Effect was 26.9%.

With `Cc1ccccc1CC(C)(C)NC(=O)c1cccc(OCC(N)=O)c1`, the Percent Effect came to 50.6%.

For the molecule `NCC1Cc2cc(-c3nccc(N4CCC(O)CC4)n3)cc(Cl)c2O1` (stereo not drawn), the Percent Effect was 60%.

Take `O=C1CC(c2ccncc2)c2c(c(C(=O)O)cn2-c2ccc(F)cc2)N1` (stereo not drawn): the Percent Effect is 29.1%.

With `COCC(C)NC(=O)c1cncc(Br)c1` (stereo not drawn), the Percent Effect came to 19.2%.

As for `COCC(=O)NC[C@@]1(COc2cnccn2)C[C@@H](O)[C@@H](O)C1`, the Percent Effect was 10.8%.

Turning to `COCCOc1ncccc1NCc1nc2ccccc2n1C`, the Percent Effect was 15.7%.

Consider `Cc1cc(N2CCC(Cc3ccccc3)CC2)nc(-c2ccncc2)n1`, for which the Percent Effect was found to be 62.5%.

As for `Cc1cc(C)c(CNC(=O)N2CCCC2c2ccccn2)c(=O)[nH]1` (stereo not drawn), the Percent Effect was 12.3%.

For `CC(C)CS(=O)(=O)N1C[C@H]2C[C@H](C(=O)N3CCOCC3)[C@@H](C1)O2`, the Percent Effect came to 1.89%.

Take `N#Cc1c(SCCN2CCCCCC2)sc2c(O)cc(O)nc12`: the Percent Effect turned out to be 24.7%.

On to `COCCNC(=O)[C@H]1CC[C@@H]2[C@@H](CCN2S(C)(=O)=O)O1`, for which the Percent Effect was 22.9%.

Regarding `COc1ccc(CNCCC(=O)N2CCc3sccc3C2)cc1O`, the Percent Effect amounted to 26.9%.

On to `CNc1cc(-c2ccc(COCCN)cc2)c2cc[nH]c2n1`, for which the Percent Effect came out at 20.5%.

Take `Cc1csc(C2(NCc3csc(C4CC4)n3)CCCC2)n1`: the Percent Effect is 8.6%.

As to `O=C(c1ccco1)N1CCO[C@@H]2CN(c3ccccc3)CC[C@@H]2C1`, the Percent Effect came to 32%.

`CCn1nc2c(cc1=O)CN(Cc1nc(-c3ccco3)no1)CC2`: the Percent Effect came out at 33%.

As for `Cn1ccc2c(-c3cc(N)nc(N4CCOCC4)n3)ccnc21`, the Percent Effect was found to be 19.1%.

Regarding `Cn1cc(NC(=O)Nc2cccc3cccnc23)ccc1=O`, the Percent Effect was found to be 114%.

In the case of `CCOc1c(Cl)cc(Cl)cc1CNCCCn1ccnc1`, the Percent Effect amounted to 58.3%.
